# IL-1B inflam inh – qHTS for Inhibitors of Inflammasome Signaling: IL-1-beta AlphaLISA Primary Screen. activity change, % at 57.5 µM. THP-1 LPS/ATP IL-1B secretion, AlphaLISA, 16 h; active compounds read low. 360,000 tested, 4.7% active. AID 743279, 2014; in the data active = activity change below about -50%; inconclusive = mostly about -30% to -49%
#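 Secreted IL-1B measured by AlphaLISA bead assay after 16 h compound exposure of THP-1 cells; compounds (final up to 57.5 uM) added 1 h before LPS (250 ng/mL) and ATP (1.25 mM) stimulation; lower signal means less secretion.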
# DT40 TDP1 CPT – qHTS for Inhibitors of human tyrosyl-DNA phosphodiesterase 1 (TDP1): qHTS in cells in presence of CPT | 420,000 tested, 12% active | chicken DT40 Tdp1-/-;hTDP1 cells + 20 nM CPT, ATP luminescence, 48 h | Potency, µM (series often up to 46.2 µM), without a hit: at the top dose activity change, negative = growth inhibition, most hits filed as inhibitors; also: potency is read from the fitted curve at half-maximal effect; nearly all actives have a fitted effect of over 55% in size
#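 Chicken DT40 Tdp1-/- cells complemented with human TDP1, 400 cells/well, exposed to compounds plus 20 nM camptothecin for at least 48 h at 37 C; viability read as ATP content by CellTiter-Glo luminescence.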
# ELG1 DNA repair – qHTS screen for small molecules that inhibit ELG1-dependent DNA repair in human embryonic kidney (HEK293T) cells expressing luciferase-tagged ELG1 | HEK293T ELG1-luciferase reporter, luminescence, 16 h; DNA damage induced by 5-fluorouridine | Potency, µM (highest dose often 46.1 µM), for inactives: at the highest dose activity change, negative = inhibition, actives largely listed as inhibitors | AID 504467, 2011 | 330,000 tested, 2.3% active; also: potency is read from the fitted curve at half-maximal effect; nearly all actives have a fitted effect of over 55% in size
#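 In this reporter screen, reduction of luminescence relative to DMSO vehicle indicated activity. Compounds and 5-fluorouridine were added together to 2,000 cells per well, incubated for 16 hr at 37 °C, then developed with ONE-Glo.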
# Giardia kill – Small Molecules that selectively kill Giardia lamblia: qHTS; AID 540267, 2011; activity change, % at 7.66 µM, hits read low; 340,000 tested, 0.15% active; Giardia lamblia trophozoite viability; in the data active = activity change below about -80%; inconclusive = between about -30% and that limit;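 also: parasites exposed to compound for two days anaerobically before the ATP read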
#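 Trophozoite viability was measured as ATP-dependent luminescence, read 15-30 min after reagent addition. Before that, parasites at 100 cells/well were exposed to compounds for 48 h, anaerobically, at 37 deg C.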
# TDP1 inh – qHTS Assay for Inhibitors of Tyrosyl-DNA Phosphodiesterase (TDP1); Tyrosyl-DNA phosphodiesterase 1 (Homo sapiens), Q9NUW8; recombinant TDP1, AlphaScreen DNA substrate cleavage; Potency, µM (doses to about 130 µM), without a hit: at the highest dose activity change, negative = inhibition, hits mostly inhibitors; 350,000 tested, 0.28% active; also: potency is read from the fitted curve at half-maximal effect; nearly all actives have a fitted effect of over 40% in size
# Target sequence (Q9NUW8 whole entry, looked up): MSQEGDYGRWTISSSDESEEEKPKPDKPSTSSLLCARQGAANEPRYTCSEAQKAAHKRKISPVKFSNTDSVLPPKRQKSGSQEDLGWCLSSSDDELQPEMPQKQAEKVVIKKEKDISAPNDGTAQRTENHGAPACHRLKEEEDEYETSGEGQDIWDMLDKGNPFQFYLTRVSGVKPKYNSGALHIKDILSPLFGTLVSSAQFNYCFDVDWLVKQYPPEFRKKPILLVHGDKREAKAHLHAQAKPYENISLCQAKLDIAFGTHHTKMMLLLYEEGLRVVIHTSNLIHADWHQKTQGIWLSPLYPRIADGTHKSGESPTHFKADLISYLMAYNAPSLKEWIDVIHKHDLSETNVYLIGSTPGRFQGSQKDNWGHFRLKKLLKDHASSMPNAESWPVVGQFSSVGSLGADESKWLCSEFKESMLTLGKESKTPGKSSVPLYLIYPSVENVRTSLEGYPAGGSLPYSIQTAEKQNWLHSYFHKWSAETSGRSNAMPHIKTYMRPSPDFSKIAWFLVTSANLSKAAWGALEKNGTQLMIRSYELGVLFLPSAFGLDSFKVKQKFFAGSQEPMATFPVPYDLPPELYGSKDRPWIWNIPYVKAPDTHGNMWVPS
#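 Recombinant E. coli-expressed Tdp1 (1 nM) preincubated with compound 15 min at RT, then 5'-biotin/3'-phosphotyrosine-FITC DNA substrate (15 nM) added for 5 min. AlphaScreen beads (10 ug/ml) added, 10 min RT; tyrosine-FITC cleavage read as signal loss.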
# TDP1 cell noCPT – qHTS for Inhibitors of human tyrosyl-DNA phosphodiesterase 1 (TDP1): qHTS in cells in absence of CPT; DT40 Tdp1-/- hTDP1 cells, no CPT, ATP luminescence, 48 h; Potency, µM (top dose mostly 46.2 µM), without a hit: at the highest dose activity change, negative = growth inhibition, most hits filed as inhibitors; 420,000 tested, 15% active; AID 686978, 2013; also: potency is read from the fitted curve at half-maximal effect; nearly all actives have a fitted effect of over 55% in size
#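 DT40 Tdp1-/-;hTDP1 cells, no CPT (DMSO vehicle only), 400 cells/well; compounds pin-transferred; ≥48 hr, 37 °C; CellTiter-Glo 30 min RT dark, luminescence read.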
# An asterisk follows results filed as active; ? = inconclusive; nt = not tested or not shown; ! = not active in a repeat; [ ] = dose if it differs, or a comment. A selection: hits, their analogues and other compounds. The true share with any hit is near 19%. Unless noted, calls follow the shape of the dose curve; as a rule, active = well fitted curve in the direction sought with a large enough effect; inconclusive = small, poorly fitted or top-dose-only effect, or another doubt; inactive = no such curve, though single readings can be large; an effect the other way counts as inactive or inconclusive. % is scaled to controls: 0 for no effect and ±100 for the full control effect.
SMILES,IL-1B inflam inh,DT40 TDP1 CPT,ELG1 DNA repair,Giardia kill,TDP1 inh,TDP1 cell noCPT
COc1ccc(OC)c(C(=O)CN2C(=O)N(c3ccc(C)cc3)S(=O)(=O)c3ccccc32)c1,nt,-12%,nt,nt,-3%,-24%
COc1ccccc1CNC(=O)c1ccc2ccccc2n1,-20,-28%,10%,-14,-9%[0.0935 µM],?
CCOc1ccc(CNC(=O)c2ccc(NC(=O)c3nsc4ccccc34)cc2)cc1,nt,?,nt,nt,0%,-16%
COC(=O)c1ccc(CSc2nc3ccc(S(N)(=O)=O)cc3[nH]2)cc1,-101*,-4%,?,15,0%,1%
COC(=O)c1ccc(Cn2c(SCC(=O)NCc3ccccc3)nc3ccccc32)cc1,nt,21µM*,nt,nt,9%,23µM*
COc1ccc(-c2cccc(NS(=O)(=O)c3cccc([N+](=O)[O-])c3)c2)nn1,10,?,1%,?,6%,26µM*
CC(=O)Nc1ccc(-c2cc(C(=O)O)c3c(-c4ccccc4)[nH]nc3n2)cc1,nt,2%,nt,nt,-1%,-15%
COc1cccc(-c2cc(C(F)(F)F)n3nc(-c4ccc(C)cc4)cc3n2)c1,nt,-22%,nt,nt,-1%,-15%
O=C(Nc1cccc(-c2nc3ccccc3o2)c1)c1cccnc1,11,?,?,7,1%,21µM*
C[C@@H]1CN([C@@H](C)CO)C(=O)c2c(c3ccccc3n2C)-c2ccccc2CO[C@H]1CN(C)C(=O)[C@H](Cc1ccccc1)N(C)C,-11,?,nt,nt,nt,21µM*
OCC1(Cc2ccc(Cl)cc2)CCN(Cc2ccc(F)c(F)c2)CC1,?,?,?,11,nt,?
CN(C(=O)c1ccco1)c1nc(-c2ccc(Cl)cc2)cs1,?,?,0%,16,nt,?
CCCN(CCC)C(=O)c1cc([N+](=O)[O-])cc2c1-c1ccc([N+](=O)[O-])cc1C2=C(C#N)C#N,0,5.2µM*,-23%,-20,8%,2.9µM*
COc1ccc(N2C(=O)CC(S/C(N)=N/N=C/c3ccnc4ccccc34)C2=O)cc1 (stereo not given),nt,nt,11%,nt,0%,nt
COc1c(O)cc2c(c1O)C(=O)CC(c1ccccc1)O2 (stereo not given),nt,nt,?,nt,1%,nt
Cc1cn2c(=O)cc(COC(=O)COc3ccccc3C)nc2s1,nt,-5%,nt,nt,7%,-1%
O=C(/C=C/c1ccco1)Nc1ccccc1N1CCCC1,-7,?,15%,22,3%,?
Cc1cc(C)cc(NC(=O)CCc2c(C)nn(-c3ccc(N4CCCCC4)nn3)c2C)c1,-17,?,?,9,2%,?
Cn1c(N)c(C(=O)CSc2nn(-c3ccccc3)c(=S)s2)c(=O)n(C)c1=O,70,?,?,9,-11%,16µM*
C[C@@H]1COC(=O)[C@H](NC(=O)OCC2c3ccccc3-c3ccccc32)C/C=C\C[C@@H](CC(=O)N[C@@H](CO)Cc2ccccc2)C(=O)N1,20,8.2µM*,-19%,-20,-2%,8.2µM*
O=C(O)c1cnc2[nH]c3ccccc3n2c1=O,3,1%,3%,0,4%,-1%
COc1ccc(C2C(=O)N(C3CCCCCC3)CC(=O)N2Cc2ccccc2)cc1OC (stereo not given),-7,?,-4%,7,2%,?
O=C(CCNC(=O)N1CC(=O)Nc2ccccc21)NCc1ccccc1Cl,-8,?,nt,nt,nt,13µM*
CC(C)Cc1ccc(C(C)CC2=CCC(CN(C)C)C2=O)cc1 (stereo not given),0,4.6µM*,nt,-15,nt,4.6µM*
Nc1ccc(C#Cc2c(-c3ccsc3)oc3ccc(N4CCOCC4)cc23)cc1,-1,?,nt,-17,nt,?
SMILES,IL-1B inflam inh,DT40 TDP1 CPT,ELG1 DNA repair,Giardia kill,TDP1 inh,TDP1 cell noCPT
Nc1c(Br)cc(/C=C/c2ccnc3ccccc23)cc1Br,nt,?,nt,nt,nt,10µM*
CC(NC(=O)CCSc1nc(-c2ccc3c(c2)OCO3)cc(C(F)(F)F)n1)c1ccccc1 (stereo not given),13,23µM*,?,-22,-1%,?
Cc1cccc(-c2nnn3c2nc(NCc2ccc4c(c2)OCO4)c2ccccc23)c1,nt,23µM*,nt,nt,-1%,?
CCNc1ncc2nc(-c3ccccc3)c(=O)n(C[C@H]3CCCO3)c2n1,nt,-4%,nt,nt,nt,0%
CC(NC(=O)CCCCCNC(=O)N1CCn2c1nc1ccccc12)c1ccccc1 (stereo not given),-53*,15µM*,?,3,-2%,-36%
COc1ccc(N2CCN(C(=O)c3ccc(C)c(Cl)c3)CC2)cc1,-9,?,nt,33,7%,18µM*
COc1cc(=O)n2c(c1C(=O)NCc1ccco1)CCN(Cc1ccc(F)cc1Cl)CC2,nt,0.21µM*,nt,nt,nt,2.9µM*
Cc1cc2ccccn2c1C(=O)c1cc([N+](=O)[O-])cc([N+](=O)[O-])c1,42,-20%,?,-25,8%,-23%
CCOC(=O)[C@H](CCc1ccccc1)N[C@@H](C)C(=O)N1Cc2ccccc2C[C@H]1C(=O)O,4,?,nt,-24,nt,0.26µM*!
COc1ccc(/C=C2\SC(=O)N(CCNC(=O)C3CCN(S(=O)(=O)c4cccs4)CC3)C2=O)cc1,23,?,?,-7,4%,-27%
CCOc1ccc2[nH]c3c(NCCOC)ncnc3c2c1,1,?,?,13,nt,-24%
Cc1ccc(C)c(NCCCCC(=O)O)c1,18,5%,nt,nt,nt,-8%
COc1ccc(-c2nc3c(c4nnc(SC(C)C(=O)Nc5ccc(C)cc5)n24)COC(C)(C)C3)cc1 (stereo not given),26,3%,21µM*,-6,4%,?
Cc1nn(-c2ccccc2)nc1C(=O)Nc1ccc2[nH]ncc2c1,-14,-26%,-16%,21,6%,21µM*

# High-throughput results from PubChem BioAssay.
